# Hits are enriched below; roughly 7.4% of the tested compounds scored in any of these assays.
# Luc counter: Counterscreen for Luciferase (Kinase-Glo TM) Inhibition; Luciferin 4-monooxygenase (Photuris pensylvanica), Q27757; Kinase-Glo luciferase, ATP luminescence, 8 min; Potency, µM (titrated, usually from 38.3 µM), hits mostly inhibitors; 200,000 tested, 0.28% active; AID 1379, 2008; also: nearly all actives have a fitted effect of over 60% in size
#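 Compounds were added to a substrate mix at pH 7.2 (50 mM imidazole, 10 uM ATP, within the enzyme's linear range), followed by Kinase-Glo detection reagent; luminescence was measured after 8 minutes at ambient temperature.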
# ELG1 genotoxic: qHTS screen for small molecules that induce genotoxicity in human embryonic kidney (HEK293T) cells expressing luciferase-tagged ELG1. 330,000 tested, 1.3% active. HEK293T ELG1-luciferase reporter, luminescence, 16 h. Potency, µM (top dose mostly 46 µM), actives largely listed as activators. AID 504466, 2011; also: nearly all actives have a fitted effect of over 60% in size
#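 16 hr compound incubation (37 °C, 5% CO2) of HEK293T cells carrying luciferase-tagged ELG1; luciferase then measured by ONE-Glo luminescence after 30 min at RT.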
# NPC1 prom act: qHTS Assay for NPC1 Promoter Activators | Huh7 NPC1 promoter luciferase reporter, 24 h | Potency, µM (series often up to 9.22 µM), actives largely listed as activators | 320,000 tested, 2.4% active | AID 485313, 2010; also: nearly all actives have a fitted effect of over 60% in size
#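 Luciferase expression driven by the NPC1 promoter was measured in stably transfected Huh7 cells after a 24 h compound incubation, using a luciferase reagent and a luminescence read.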
# SMN2 splice enh: qHTS Assay for Enhancers of SMN2 Splice Variant Expression | 210,000 tested, 2.8% active | HEK293 SMN2-luciferase splicing reporter, luminescence, 30-36 h | Potency, µM (highest dose often 46.1 µM), usual class: activators | AID 1458, 2008; also: nearly all actives have a fitted effect of over 55% in size
#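 HEK293 cells carry an SMN2 minigene-luciferase reporter in which exon 7 inclusion puts luciferase in frame. Cells were seeded at 2000 cells/well, attached for 10-12 hours, then exposed to compounds for 30-36 hours at 37C before ONE-Glo luminescence.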
# Rab9 promoter act: qHTS Assay for Rab9 Promoter Activators. Potency, µM (highest dose often 9.22 µM), usual class: activators. Huh7 Rab9 promoter-luciferase reporter, luminescence, 24 h. 320,000 tested, 2.8% active; also: nearly all actives have a fitted effect of over 60% in size
#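 Cell-based reporter: Huh7 stable for Rab9 promoter-driven luciferase, plated in reduced-serum medium with 10% FBS at 1500 cells/well, compound-treated 24 h at 37 °C, luminescence read after 10 min reagent.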
# FLuc counter: qHTS profiling assay for firefly luciferase inhibitor/activator using purifed enzyme and Km concentrations of substrates (counterscreen for miR-21 project) | AID 588342, 2011 | Luciferin 4-monooxygenase (Photinus pyralis), P08659 | Potency, µM (top dose mostly 57.5 µM), usual class: inhibitors | 360,000 tested, 6.9% active | purified FLuc, Km substrates, luminescence inhibition; also: nearly all actives have a fitted effect of over 55% in size
# Target sequence (P08659 whole entry, looked up): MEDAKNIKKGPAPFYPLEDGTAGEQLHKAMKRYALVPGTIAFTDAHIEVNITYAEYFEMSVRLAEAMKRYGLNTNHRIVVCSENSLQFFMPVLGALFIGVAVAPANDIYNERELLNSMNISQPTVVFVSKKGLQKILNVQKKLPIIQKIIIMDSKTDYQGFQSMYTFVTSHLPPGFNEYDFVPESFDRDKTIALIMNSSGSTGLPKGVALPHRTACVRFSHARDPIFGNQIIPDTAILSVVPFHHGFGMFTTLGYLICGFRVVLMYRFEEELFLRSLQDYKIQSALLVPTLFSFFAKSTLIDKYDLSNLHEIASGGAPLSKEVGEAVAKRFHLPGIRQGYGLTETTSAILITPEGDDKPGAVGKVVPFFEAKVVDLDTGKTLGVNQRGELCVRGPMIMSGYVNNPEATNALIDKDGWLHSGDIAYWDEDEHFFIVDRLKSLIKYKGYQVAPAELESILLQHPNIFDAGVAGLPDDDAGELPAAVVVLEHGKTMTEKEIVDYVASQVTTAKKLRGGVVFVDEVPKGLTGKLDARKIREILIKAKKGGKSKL
#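 Biochemical qHTS of compounds, final roughly 60 µM downward over six points, against 10 nM purified firefly luciferase using Km concentrations of substrates (10 uM D-luciferin, 10 uM ATP) in Tris acetate pH 7.5 buffer; luminescence output.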
# Hits are given with their value; i = inactive; ? = inconclusive; nt = no result given; [ ] = remark or other dose. Calls follow the shape of the dose curve; as a rule, active = well fitted curve in the direction sought with a large enough effect; inconclusive = small, poorly fitted or top-dose-only effect, or another doubt; inactive = no such curve, though single readings can be large; an effect the other way counts as inactive or inconclusive.
SMILES,Luc counter,ELG1 genotoxic,NPC1 prom act,SMN2 splice enh,Rab9 promoter act,FLuc counter
O=C(COC(=O)CNC(=O)c1ccc(Cl)cc1Cl)NC1CCCCCCC1,nt,i,i,nt,i,i
COc1ccc(NC(=O)c2cccc(NC(=O)c3ccccc3)c2)cc1,nt,i,?,nt,?,?
O=C(Nc1ccccc1C(=O)OCc1cc(=O)n2c3c(sc2n1)CCCC3)c1ccc(F)cc1,nt,nt,nt,nt,nt,i
COc1cc(C(=O)NC2=NCCS2)cc(OC)c1OC,i,i,i,?,i,i
C=CCC(C)(O)c1cccs1 (stereo not drawn),i,nt,nt,i,nt,nt
O=C(CC1C(=O)NCCN1Cc1cccc(Oc2ccccc2)c1)NCCc1cnccn1 (stereo not drawn),i,i,i,nt,i,i
COc1cccc(CN2CC(C(=O)N(C)C3CCOCC3)CCC2=O)c1 (stereo not drawn),nt,i,i,nt,i,i
CCN1C(=O)/C(=C/N2CCc3ccccc32)SC1=S,i,6.51µM,2.82µM,10µM,3.16µM,?
CC(C)(C)c1csc(NC(=O)c2cccs2)n1,i,?,3.16µM,nt,3.55µM,10.7µM
C/C(=N\NC(=O)c1c(Cl)c(C)nn1C)c1cccc(NC(=O)c2cccc(F)c2)c1,nt,i,i,nt,i,10.7µM
O=C(Nc1ccc(Cl)cn1)c1cccnc1,i,i,i,?,i,i
COC(=O)c1ccc(CSc2nc(-c3ccccc3)cs2)o1,i,i,i,i,i,8.5µM
Cc1ccc2c(c1)COc1c3ccc(C(=O)O)cc3nn1-2,nt,i,i,nt,?,1.3µM
O=C(Nc1ccc(F)c(F)c1)c1ccc2c(c1)OCO2,?,3.7µM,2.5µM,i,?,9.5µM
CCN(CC)CCN(Cc1cc2cc(C)c(C)cc2[nH]c1=O)C(=S)NCc1ccco1,i,i,i,nt,i,23.9µM
COc1cccc(-c2nn(-c3ccc(C)cc3)cc2C(=O)N2CCN(C3CCS(=O)(=O)C3)CC2)c1 (stereo not drawn),nt,i,i,nt,i,15.1µM
O=C(Nc1cccnc1Cl)c1cc2c(s1)-c1ccccc1OC2,nt,i,?,nt,?,?
Cc1cc(C(=O)N/N=C/c2ccc(O)c(O)c2O)c(C)n1-c1ccccc1,i,i,i,i,i,10.7µM
CCCOC(=O)c1ccc(NC(=O)c2ccc(Br)o2)cc1,i,?,i,i,i,17µM
CC(C)(C)c1ccc(/C=N/NC(=O)C2CCCC2)cc1,nt,?,?,nt,?,19µM
O=C1N/C(=N\N=C\c2ccccn2)SC1Cc1cccc(SC(F)F)c1 (stereo not drawn),i,i,i,i,i,15.1µM
O=[N+]([O-])c1ccc(Cl)c(S(=O)(=O)N2CCCCCC2)c1,i,i,i,i,i,i
NC(=O)c1ccsc1NC(=O)COC(=O)c1ccccc1F,nt,i,i,nt,i,11µM
Cc1ccccc1C(=O)c1cccn1CC(=O)NC(C)c1ccc2c(c1)OCCO2 (stereo not drawn),i,i,i,i,i,i
O=C1COc2ccc(C(=O)COC(=O)c3ccc(Cl)cc3[N+](=O)[O-])cc2N1,nt,nt,i,nt,i,i
SMILES,Luc counter,ELG1 genotoxic,NPC1 prom act,SMN2 splice enh,Rab9 promoter act,FLuc counter
Cc1cc(C)nc(SC2=CS(=O)(=O)c3ccccc32)n1,i,i,i,?,i,i
Cc1nc(N=C(N)N)nc2ccccc12,i,i,i,i,i,i
CCOc1ccc(NC(=O)CN(C)CC(=O)NC2CCCc3ccccc32)cc1OCC (stereo not drawn),i,i,i,i,i,i
Cn1c(=O)n(C)c2cc(C(N)=O)ccc21,i,i,i,22µM,i,i[2.3 µM]
CCOCC(=O)Nc1cc(C(=O)Nc2cc(C)cc(C)c2)ccc1Cl,11µM,i,i,nt,i,?
CC(C)(C)c1ccc(COn2ccnc2)cc1,i,i,i,i,i,?
CC(=O)c1ccc(N2CCN(C(=O)C3CCN(S(=O)(=O)c4cccc5nonc45)CC3)CC2)cc1,nt,nt,nt,nt,nt,i
CCCOc1ccc(C(=O)Nc2cc3c(cc2N2CCCCC2)n(C)c(=O)n3C)cc1,nt,nt,nt,i,nt,i
COCc1cc(=O)n2[nH]c(C)cc2n1,i,i,i,i,i,i
COc1ccc(C(=O)NCC(=O)N/N=C/C(C)=C/c2ccccc2)cc1OC,i,i,i,i,i,16.9µM
Cc1cccc(OCC(=O)Nc2ccc3c(C)cc(=O)oc3c2)c1,i,i,i,i,i,i
COC(=O)c1cc(S(=O)(=O)NCC2CCN(Cc3cccc(Cl)c3)CC2)c[nH]1,nt,i,i,nt,i,i
C=CCn1c(CCCOc2ccc(Cl)cc2Cl)nnc1SCC(=O)Nc1nccs1,i,i,i,i,i,13µM
CC(=O)Nc1nonc1NC(=O)c1ccc(C(C)(C)C)cc1,i,i,?,?,3.5µM,?
Cc1ccc(NC(=O)Cn2c(-c3nonc3N)nc3ccccc32)cc1C,nt,nt,nt,10µM,nt,i

# Compound activity as filed in PubChem BioAssay.
